Records with an inconclusive call do not appear. Active and inactive are the calls of the source. Unless noted, calls come from the whole dose curve; as a rule, active = well fitted curve in the direction sought with a large enough effect in the repeat runs; inconclusive = weak or mixed curves; inactive = no such curve, though single readings can be large; an effect the other way counts as inactive or inconclusive.
How the values were obtained:
[1] = target: Progesterone receptor (Homo sapiens) (UniProt P06401); experiment: qHTS assay to identify small molecule agonists of the progesterone receptor (PR) signaling pathway (AID 1346784; calls by dose curve; note: nearly all actives have a fitted effect of over 30% in size)
Method in brief: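 PR-UAS-bla HEK 293T cells (beta-lactamase reporter under UAS) in 2% charcoal-stripped FBS, dosed with 23 nL compound after 6 hr, incubated 16hr at 37C. LiveBLAzer B/G FRET substrate added, fluorescence read after 2 hours.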

[2] = target: Progesterone receptor (Homo sapiens) (UniProt P06401); experiment: qHTS assay to identify small molecule antagonists of the progesterone receptor (PR) signaling pathway (AID 1346795; active = well fitted inhibition curve with a large enough effect in the signal ratio in the repeat runs, not every such curve was filed as active; the % refers to the signal ratio)
Method in brief: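 PR-UAS-bla HEK293T cells with beta-lactamase reporter under UAS control, in 2% charcoal-stripped FBS, treated with compounds plus 1 nM promegestone (R5020, final) for 16 hr at 37C. Read-out: FRET beta-lactamase substrate fluorescence after 2 hr at room temperature.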

[3] = qHTS assay to identify small molecule antagonists of the progesterone receptor (PR) signaling pathway - cell viability counter screen (AID 1346798); note: series mostly up to about 92 µM; nearly all actives have a fitted effect of over 50% in size
Method in brief: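 PR-UAS-bla HEK293T cells, 3,000/well in 2% charcoal-stripped FBS medium, dosed with compounds plus R5020 agonist and incubated 16 h at 37C. Viability then measured in the same wells by CellTiter-Glo luminescence after 30 min at RT.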

[4] = qHTS assay to identify small molecule agonists of the progesterone receptor (PR) signaling pathway - cell viability counter screen (AID 1346799; calls by dose curve; note: nearly all actives have a fitted effect of over 45% in size)
Method in brief: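 Counter screen in the PR-UAS-bla HEK293T wells (2% charcoal-stripped FBS, 16 h compound exposure at 37 C) after the bla read. CellTiter-Glo added, 30 min at room temperature, luminescence read as cell viability.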

[5] = qHTS assay to identify small molecule antagonists of the TGF-beta/Smad signaling pathway - cell viability counter screen (AID 1346824); note: nearly all actives have a fitted effect of over 50% in size
Method in brief: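 SBE-bla HEK 293T cells, incubated overnight, then compound plus 0.25 ng/mL TGF-beta1 (stock added) for 5 hr at 37 C. Viability was read in the same wells by CellTiter-Glo luminescence after 30 min at room temperature.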

[6] = qHTS assay to identify small molecule agonists of the TGF-beta/Smad signaling pathway - cell viability counter screen (AID 1346829); note: top concentration of the series differs between compounds; nearly all actives have a fitted effect of over 45% in size
Method in brief: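 In parallel with the Smad reporter read, viability of HEK 293T cells stably carrying SBE-bla is quantified by ATP luminescence following 5 hr compound treatment.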

[7] = qHTS assay to identify small molecule agonists of the TGF-beta/Smad signaling pathway (AID 1346859; active = well fitted activation curve with a large enough effect in the signal ratio in the repeat runs, not every such curve was filed as active; the % refers to the signal ratio; note: series mostly up to about 77 µM)
Method in brief: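 SBE-bla HEK293T cells plated overnight, then compound exposure for 5 h at 37 C. Beta-lactamase reporter read with LiveBLAzer B/G FRET substrate after 2 h at room temperature, fluorescence at 405 nm excitation, 460/530 nm emission.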

[8] = target: Thyrotropin-releasing hormone receptor (Homo sapiens) (UniProt P34981); experiment: qHTS assay to identify small molecule antagonists of the thyrotropin-releasing hormone receptor (TRHR) signaling pathway (AID 1346877; active = well fitted inhibition curve with a large enough effect in the repeat runs, not every such curve was filed as active; note: series mostly up to about 51 µM)
Method in brief: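 TRHR-expressing HEK293 cells were seeded, cultured 18 h at 37 °C, then loaded with calcium dye for 2 h. Compounds were pre-incubated 5 min at room temperature before 1 nM TRH (final) was added, and kinetic fluorescence was recorded for 3 min.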

[9] = target: Thyrotropin-releasing hormone receptor (Homo sapiens) (UniProt P34981); experiment: qHTS assay to identify small molecule agonists of the thyrotropin-releasing hormone receptor (TRHR) signaling pathway (AID 1346891; calls by dose curve; note: series mostly up to about 58 µM)
Method in brief: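 HEK293 cells expressing TRHR plated 18 h at 37 C/5% CO2, calcium dye-loaded 2 h at 37 C, then compound added (agonist mode); kinetic calcium fluorescence read 3 min at 1 s intervals; 15 concentrations in triplicate.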

[10] = Human pregnane X receptor (PXR) small molecule agonists, qHTS cell viability counter screen (AID 1346977); note: nearly all actives have a fitted effect of over 50% in size
Method in brief: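 PXR-Luc HepG2 cells (2,000/well, 5% charcoal-stripped FBS) preincubated 5 hr, then exposed to compounds 24 hr at 37 C. Viability read in the same wells by CellTiter-Fluor fluorescence, reagent added at 23 hr, 1 hr incubation.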

[11] = Caspase-3/7 induction in HepG2 cells by small molecules, qHTS assay (AID 1346978); note: nearly all actives have a fitted effect of over 15% in size
Method in brief: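 Wild-type HepG2 cells, 2,000/well, settled 5 hr at 37 C and 5% CO2, then compound-treated for 17 hr; caspase-3/7 activity read by luminescent Caspase-Glo 3/7 after 30 min at room temperature.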

[12] = Caspase-3/7 induction in CHO-K1 cells by small molecules, qHTS cell viability counter screen (AID 1346979); note: nearly all actives have a fitted effect of over 35% in size; note: potency is the fitted concentration of half-maximal effect
Method in brief: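 Wild-type CHO-K1 cells (1,500/well) treated with compound after 5 h plating; after 16 h at 37C, viability read as CellTiter-Fluor fluorescence following 1 h reagent incubation, in the same wells as the caspase read.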

[13] = Caspase-3/7 induction in CHO-K1 cells by small molecules, qHTS assay (AID 1346980); note: nearly all actives have a fitted effect of over 15% in size
Method in brief: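 Wild-type CHO-K1 cells exposed to compounds for 17hr at 37 C, 5% CO2. Caspase-3/7 activity then measured by Caspase-Glo 3/7 luminescence after 30min at room temperature.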

[14] = target: Nuclear receptor subfamily 1 group I member 2 (Homo sapiens) (UniProt O75469); experiment: Human pregnane X receptor (PXR) small molecule agonists, qHTS assay (AID 1346982); note: nearly all actives have a fitted effect of over 35% in size; note: potency is the fitted concentration of half-maximal effect
Method in brief: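 PXR-Luc HepG2 cells (CYP3A4 promoter-driven luciferase) were seeded in medium with 5% charcoal-stripped FBS, left 5 hr at 37 C, then exposed to compounds in DMSO for 24 hr. Luminescence was read after ONE-Glo addition.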

[15] = target: Cytochrome P450 2D6 (Homo sapiens) (UniProt P10635); experiment: Cytochrome P450 Family 2 Subfamily D Member 6 (CYP2D6) small molecule antagonists: luciferase reporter qHTS assay (AID 1671196); note: series mostly up to about 120 µM; nearly all actives have a fitted effect of over 50% in size
Method in brief: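 CYP2D6 enzyme–substrate mix was held with compound for 10 min at room temperature, then NADPH regeneration solution was added and the reaction ran 1 h at room temperature. Luciferin product was detected by luminescence after 20 min with detection reagent.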

[16] = target: Cytochrome P450 2C19 (Homo sapiens) (UniProt P33261); experiment: Cytochrome P450 Family 2 Subfamily C Member 19 (CYP2C19) small molecule antagonists: luciferase reporter qHTS assay (AID 1671197); note: nearly all actives have a fitted effect of over 65% in size; note: potency is the fitted concentration of half-maximal effect
Method in brief: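 Compounds were tested on CYP2C19 activity via proluciferin conversion to luciferin. The 37C, 1 h reaction followed NADPH addition; detection reagent stopped it.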

[17] = target: Cytochrome P450 2C9 (Homo sapiens) (UniProt P11712); experiment: Cytochrome P450 Family 2 Subfamily C Member 9 (CYP2C9) small molecule antagonists: luciferase reporter qHTS assay (AID 1671198); note: nearly all actives have a fitted effect of over 50% in size; note: potency is the fitted concentration of half-maximal effect
Method in brief: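 P450-Glo proluciferin substrate with CYP2C9 enzyme; 10 min RT preincubation, then NADPH regeneration 1 h at 37C; luciferin detection reagent 20 min RT, luminescence in relative luminescence units.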

[18] = Caspase-3/7 induction in HepG2 cells by small molecules, qHTS cell viability counter screen (AID 1346981); note: series mostly up to about 92 µM; nearly all actives have a fitted effect of over 30% in size
Method in brief: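 Wild-type HepG2 cells (2,000/well) were allowed to settle for 5 hr at 37 C, 5% CO2, then dosed with compounds in DMSO by pin transfer. After 16 hr at 37 C, CellTiter-Fluor was added and fluorescence read 1 hr later.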

Measured: Potency

Cytochrome P450 2C19 (Homo sapiens), sequence (P33261 whole entry, looked up): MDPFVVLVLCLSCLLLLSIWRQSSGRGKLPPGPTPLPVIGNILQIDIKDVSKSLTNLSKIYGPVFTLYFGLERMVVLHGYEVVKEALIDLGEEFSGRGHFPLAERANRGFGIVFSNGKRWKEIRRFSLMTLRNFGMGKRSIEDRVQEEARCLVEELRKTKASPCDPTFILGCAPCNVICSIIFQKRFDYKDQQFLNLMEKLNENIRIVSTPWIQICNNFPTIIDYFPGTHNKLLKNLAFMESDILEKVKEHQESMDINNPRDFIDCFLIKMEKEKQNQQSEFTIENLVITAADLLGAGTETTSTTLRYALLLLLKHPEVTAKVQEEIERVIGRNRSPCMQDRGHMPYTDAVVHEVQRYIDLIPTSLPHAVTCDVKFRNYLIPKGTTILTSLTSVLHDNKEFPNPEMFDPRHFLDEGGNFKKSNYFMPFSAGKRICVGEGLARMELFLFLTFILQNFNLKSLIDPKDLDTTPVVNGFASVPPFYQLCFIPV
Progesterone receptor (Homo sapiens), sequence (P06401 whole entry, looked up): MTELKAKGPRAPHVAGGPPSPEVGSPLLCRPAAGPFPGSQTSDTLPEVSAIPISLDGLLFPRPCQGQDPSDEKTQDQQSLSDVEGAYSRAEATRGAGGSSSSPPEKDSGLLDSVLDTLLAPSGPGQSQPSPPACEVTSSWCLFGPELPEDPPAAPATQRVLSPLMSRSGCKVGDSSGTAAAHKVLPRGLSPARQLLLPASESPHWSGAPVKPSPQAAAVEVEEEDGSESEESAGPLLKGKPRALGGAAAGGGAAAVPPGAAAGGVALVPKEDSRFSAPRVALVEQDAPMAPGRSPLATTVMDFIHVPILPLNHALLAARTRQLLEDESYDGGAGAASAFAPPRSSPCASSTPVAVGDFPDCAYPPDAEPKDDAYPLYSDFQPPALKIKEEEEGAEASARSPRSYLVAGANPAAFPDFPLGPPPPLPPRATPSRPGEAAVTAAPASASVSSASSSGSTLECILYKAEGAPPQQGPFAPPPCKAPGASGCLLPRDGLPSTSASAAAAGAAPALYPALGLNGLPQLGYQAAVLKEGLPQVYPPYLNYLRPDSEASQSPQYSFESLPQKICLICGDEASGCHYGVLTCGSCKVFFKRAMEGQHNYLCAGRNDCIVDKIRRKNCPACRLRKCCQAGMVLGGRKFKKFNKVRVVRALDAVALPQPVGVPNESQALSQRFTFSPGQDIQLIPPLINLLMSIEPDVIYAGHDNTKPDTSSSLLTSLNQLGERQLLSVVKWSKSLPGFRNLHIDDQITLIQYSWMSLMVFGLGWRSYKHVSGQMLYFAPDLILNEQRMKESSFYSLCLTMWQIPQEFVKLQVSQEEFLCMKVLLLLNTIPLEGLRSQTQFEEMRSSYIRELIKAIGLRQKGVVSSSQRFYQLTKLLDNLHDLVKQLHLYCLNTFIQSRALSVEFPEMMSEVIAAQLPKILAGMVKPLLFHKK
Cytochrome P450 2D6 (Homo sapiens), sequence (P10635 whole entry, looked up): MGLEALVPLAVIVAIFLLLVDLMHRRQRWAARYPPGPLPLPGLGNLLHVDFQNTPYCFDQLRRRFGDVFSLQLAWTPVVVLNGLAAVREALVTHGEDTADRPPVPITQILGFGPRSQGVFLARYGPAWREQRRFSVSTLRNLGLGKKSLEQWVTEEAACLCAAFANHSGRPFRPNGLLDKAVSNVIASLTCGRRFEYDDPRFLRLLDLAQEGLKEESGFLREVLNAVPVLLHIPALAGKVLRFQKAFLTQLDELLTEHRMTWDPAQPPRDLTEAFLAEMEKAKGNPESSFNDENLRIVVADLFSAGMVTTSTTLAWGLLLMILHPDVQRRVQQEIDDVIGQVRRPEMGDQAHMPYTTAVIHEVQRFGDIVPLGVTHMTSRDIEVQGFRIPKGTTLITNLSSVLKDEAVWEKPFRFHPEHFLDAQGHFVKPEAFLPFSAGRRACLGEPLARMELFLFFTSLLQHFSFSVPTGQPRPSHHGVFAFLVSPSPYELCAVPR
Nuclear receptor subfamily 1 group I member 2 (Homo sapiens), sequence (O75469 whole entry, looked up): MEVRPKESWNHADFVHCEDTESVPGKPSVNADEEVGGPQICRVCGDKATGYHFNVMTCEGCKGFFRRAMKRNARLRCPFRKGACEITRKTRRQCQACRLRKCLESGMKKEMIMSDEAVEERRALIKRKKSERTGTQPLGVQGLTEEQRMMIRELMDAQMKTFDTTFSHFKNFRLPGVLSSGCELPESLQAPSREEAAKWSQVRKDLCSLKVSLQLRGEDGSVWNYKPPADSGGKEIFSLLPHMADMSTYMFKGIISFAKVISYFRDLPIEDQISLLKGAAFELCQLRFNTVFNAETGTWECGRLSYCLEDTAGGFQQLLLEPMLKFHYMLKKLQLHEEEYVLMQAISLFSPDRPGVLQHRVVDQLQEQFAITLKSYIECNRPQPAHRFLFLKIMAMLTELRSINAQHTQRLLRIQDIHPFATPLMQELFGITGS
Cytochrome P450 2C9 (Homo sapiens), sequence (P11712 whole entry, looked up): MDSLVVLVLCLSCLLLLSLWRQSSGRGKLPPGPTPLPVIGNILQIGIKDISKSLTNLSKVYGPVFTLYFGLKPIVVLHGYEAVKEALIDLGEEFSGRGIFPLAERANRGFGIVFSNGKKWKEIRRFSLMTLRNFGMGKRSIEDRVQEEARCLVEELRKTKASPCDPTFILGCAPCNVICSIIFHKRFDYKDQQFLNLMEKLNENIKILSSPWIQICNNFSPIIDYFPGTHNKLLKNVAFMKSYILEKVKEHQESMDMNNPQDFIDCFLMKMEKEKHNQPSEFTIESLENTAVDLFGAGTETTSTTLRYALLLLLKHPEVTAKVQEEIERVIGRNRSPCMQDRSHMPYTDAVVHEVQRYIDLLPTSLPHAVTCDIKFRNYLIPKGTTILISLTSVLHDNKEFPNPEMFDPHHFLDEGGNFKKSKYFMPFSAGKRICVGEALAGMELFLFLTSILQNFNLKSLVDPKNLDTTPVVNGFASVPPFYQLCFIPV
Thyrotropin-releasing hormone receptor (Homo sapiens), sequence (P34981 whole entry, looked up): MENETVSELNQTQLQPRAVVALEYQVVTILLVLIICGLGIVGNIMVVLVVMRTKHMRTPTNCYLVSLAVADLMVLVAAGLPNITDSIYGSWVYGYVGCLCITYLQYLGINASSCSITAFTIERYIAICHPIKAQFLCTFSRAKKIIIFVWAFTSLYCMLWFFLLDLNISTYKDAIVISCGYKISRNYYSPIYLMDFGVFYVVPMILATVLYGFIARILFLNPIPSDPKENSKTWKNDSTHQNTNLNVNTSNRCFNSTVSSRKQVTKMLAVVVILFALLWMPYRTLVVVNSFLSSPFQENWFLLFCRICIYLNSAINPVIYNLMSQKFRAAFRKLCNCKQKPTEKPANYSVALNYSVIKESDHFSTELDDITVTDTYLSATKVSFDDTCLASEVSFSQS

OCCCc1cccnc1
not listed: [18]
inactive: all other assays above

CN(C)CCN1CCOCC1
not listed: [13] | [15]
inactive: all other assays above

CCCCCCCC(=O)OCC
not listed: [13]
inactive: all other assays above

CCCC(=O)OCC(COC(=O)CCC)OC(=O)CCC
active: [16] 20 µM | [17] 5.64 µM
inactive: all other assays above

CCOCOCC
inactive: all assays above

C=C(C)CCCC
not listed: [12] | [15]
inactive: all other assays above

CC1=C(/C=C/C(C)=C/C=C/C(C)=C\C=O)C(C)(C)CCC1
active: [12] 57.9 µM | [14] 51.6 µM | [16] 37.8 µM | [17] 59.9 µM
not listed: [7] | [13] | [15] | [18]
inactive: all other assays above

Clc1cc(Cl)c(-c2c(Cl)c(Cl)cc(Cl)c2Cl)cc1Cl
not listed: [8] | [9] | [11]
inactive: all other assays above

Reference: PubChem BioAssay (Tox21)
